Inconclusive results are not listed. A call without a number means that no potency is given here. The source made the active and inactive calls. Calls come from the whole dose curve.
Assay: qHTS assay to identify small molecule agonists of the progesterone receptor (PR) signaling pathway - cell viability counter screen (AID 1346799); note: nearly all actives have a fitted effect of over 45% in size
Settings: PR-UAS-bla HEK293T viability, CellTiter-Glo luminescence, 16 h; series mostly up to 92.4 µM
Source text: National Center for Advancing Translational Sciences [NCATS]
NIH Chemical Genomics Center [NCGC]
U.S. Environmental Protection Agency [EPA]
National Institutes of Environmental Health Sciences [NIEHS]
National Toxicology Program [NTP]
U.S. Food and Drug Administration [FDA]
Progesterone receptor (PR), a nuclear hormone receptor, plays an important role in development, metabolic homeostasis and reproduction. It is activated by the steroid hormone progesterone. Endocrine disrupting chemicals (EDCs) and their interactions with steroid hormone receptors like PR causes disruption of normal endocrine function. To identify the compounds that stimulate PR signaling, a PR-UAS-bla GripTite cell line i.e. PR-UAS-bla HEK293T (Invitrogen, Carlsbad, CA, USA) containing a beta-lactamase reporter gene under the control of an UAS response element was used to screen Tox21 10K compound library. The cytotoxicity of the Tox21 compound library against the PR-bla cell line was tested in parallel by measuring the cell viability using CellTiter-Glo assay in the same wells.
Tox21 Assay Protocol Summary:
PR-UAS-bla HEK293T cells were dispensed at 3,000 cells/5 uL of assay medium containing 2% charcoal stripped FBS per well into black wall/clear-bottom 1536-well plates using a Multidrop Combi (ThermoFisher Scientific, Waltham, MA) dispenser. After the assay plates were incubated at a 37C and 5% CO2 for 6 hr, 23 nL of compounds dissolved in DMSO, positive controls or DMSO only was transferred to the assay plate by a Pintool station (Kalypsys, San Diego, CA). The plates were incubated at 37C and 5% CO2 for 16 hr. Then 1 uL of LiveBLAzer B/G FRET substrate was added using a Flying Reagent Dispenser (FRD, Aurora Discovery, San Diego, CA), the plates were incubated at room temperature for 2 hours, and fluorescence intensity was measured by an Envision plate reader (PerkinElmer, Shelton, CT). For cell viability readout that measures cytotoxicity, 4 uL/well of CellTiter-Glo reagent was added into the assay plates using a FRD. After 30 min incubation at room temperature, the luminescence intensity in the plates was measured using a ViewLux (PerkinElmer) plate reader.
Potency is the fitted concentration of half-maximal effect.

SMILES	Potency
ClC(Cl)C(Cl)Cl	inactive
O=C(Cc1ccccc1)OCc1ccccc1	inactive
O=NN1CCCCC1	inactive
[Cl][Sn]([Cl])([Cl])[Cl]	inactive
CCC(Cl)[N+](=O)[O-] (stereo not given)	inactive
CCN(CC)c1nc(C)cc(OP(=S)(OC)OC)n1	inactive
COCC(=O)N(c1c(C)cccc1C)N1CCOC1=O	inactive
O=C(N[C@H]1CN2CCC1CC2)c1cc2ccoc2cn1	inactive
CC(C(O)c1ccccc1)N(C)C/C=C/c1ccccc1 (stereo not given)	inactive
c1coc(-c2nc3ccccc3[nH]2)c1	inactive
CCCSC(=O)N(CCC)CCC	inactive
OC(Cn1cncn1)(c1ccc(F)cc1)c1ccccc1F (stereo not given)	inactive
O=C1CN2CCOC2(c2ccccc2Cl)c2cc(Cl)ccc2N1 (stereo not given)	inactive
C=CC1CC=CCC1 (stereo not given)	inactive
CC(C)(C)NCC(O)c1cc(Cl)c(N)c(Cl)c1 (stereo not given)	inactive
N#CCCC#N	inactive
O=C(Nc1ccccc1)c1ccccc1I	inactive
CCCCOC(=O)c1ccccc1N	inactive
Cc1cccc(C#N)c1	inactive
COc1ncc(F)c2nc(S(=O)(=O)Nc3c(F)cccc3F)nn12	inactive

SMILES	Potency
COC(=O)c1ccccc1S(=O)(=O)NC(=O)Nc1nc(C)cc(C)n1	inactive
CCN(Cc1ccc(Cl)nc1)/C(=C/[N+](=O)[O-])NC	inactive
COP(N)(=S)Oc1ccccc1C(=O)OC(C)C (stereo not given)	inactive
O=[N+]([O-])c1cc(Cl)c(Cl)c(Cl)c1	inactive
CNNC	inactive
N#CC(O)c1ccccc1 (stereo not given)	inactive
Cc1ncsc1CCCl	inactive
C[N+](C)=CCl	inactive
CCOP(=O)(OCC)OP(=O)(OCC)OCC	inactive
[As]#[In]	inactive
CCN(CC)CCOC(=O)C(C)(c1ccccc1)c1ccccc1	inactive
OC(c1ccc(F)cc1)(c1cncnc1)c1ccccc1Cl (stereo not given)	inactive
COc1cc2c(cc1OC)[C@@]13CCN4CC5=CCO[C@H]6CC(=O)N2[C@H]1[C@H]6[C@H]5C[C@H]43	inactive
CNC(=O)Oc1c(C(C)(C)C)cc(C)cc1C(C)(C)C	inactive
O=[N+]([O-])c1ccc2c3c(cccc13)CC2	inactive
CN/C(=N\[N+](=O)[O-])NCC1CCOC1 (stereo not given)	inactive
C1CCC(C2CCCCC2)CC1	8.63 µM (active)
N#CC(Cl)(Cl)Cl	inactive
CCOC(=O)C1(c2ccccc2)CCN(CCc2ccc(N)cc2)CC1	inactive
Cc1ncc(CNC(=O)N(CCCl)N=O)c(N)n1	inactive

Source: PubChem BioAssay (Tox21)
